Here are results for 17 compounds from PubChem BioAssay AID488815 (Broad Institute, 2010).

Results with a measured potency or affinity are listed apart. Results filed as inconclusive are left out. Values without a mark were called inactive. The rule behind the calls is not given here.

Chain of CAAX prenyl protease 1 (Saccharomyces cerevisiae (strain ATCC 204508 / S288c)) (P47154 whole entry, looked up): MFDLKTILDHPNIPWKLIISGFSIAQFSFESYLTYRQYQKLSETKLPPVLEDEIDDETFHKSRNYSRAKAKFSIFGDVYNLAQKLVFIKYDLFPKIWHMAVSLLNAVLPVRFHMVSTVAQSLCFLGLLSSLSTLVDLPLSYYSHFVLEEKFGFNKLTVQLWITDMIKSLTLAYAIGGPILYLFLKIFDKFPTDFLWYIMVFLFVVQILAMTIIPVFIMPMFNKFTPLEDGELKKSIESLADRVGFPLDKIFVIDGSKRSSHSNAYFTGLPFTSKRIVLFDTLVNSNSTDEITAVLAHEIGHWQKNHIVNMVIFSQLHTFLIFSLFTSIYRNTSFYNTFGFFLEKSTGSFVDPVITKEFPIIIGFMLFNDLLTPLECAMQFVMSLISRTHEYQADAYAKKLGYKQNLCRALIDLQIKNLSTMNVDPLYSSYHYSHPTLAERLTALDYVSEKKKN

This experiment has as its target CAAX prenyl protease 1 (Saccharomyces cerevisiae (strain ATCC 204508 / S288c)) (UniProt P47154). In words: yeast CAAX protease Ste24 inhibition – biochemical, S. cerevisiae, plate reader, cherry-pick, dose response (AID 488815).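 Note: 0% = neutral control wells and -100% = no enzyme wells.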 As to conditions: series mostly up to 10 µM; activity change, negative = inhibition: at the top concentration.
As for `CC(C)c1c(C(=O)N/N=C/c2cccc3ccccc23)nnn1-c1nonc1N`, the “activity change, negative = inhibition” value was 11.6%.

For the compound `O=C(O)CCC(=O)c1ccc(-c2ccccc2)cc1`, the “activity change, negative = inhibition” value is 30.2%.

Turning to `c1ccc(Nc2cccc(Nc3ccccc3)n2)cc1`, the “activity change, negative = inhibition” value is 67%.

For `O=C(c1cnc2n(c1=O)CCS2)N1CCN(C(c2ccccc2)c2ccc(Cl)cc2)CC1` (configuration not stated), the “activity change, negative = inhibition” value was 24%.

With `CCOc1ccc(-c2c(C(=O)N/N=C/c3cccs3)nnn2-c2nonc2N)cc1`, the “activity change, negative = inhibition” value was 20.5%.

`COCCN1C(=O)/C(=C/c2ccc(Oc3ccc([N+](=O)[O-])cn3)c(OC)c2)SC1=Nc1ccccc1`: the “activity change, negative = inhibition” value was 2.64%.

Regarding `CC(Cc1cccs1)NC(=O)Nc1ccc([N+](=O)[O-])cc1` (configuration not stated), the “activity change, negative = inhibition” value is 27%.

In the case of `O=C(Nc1ncccn1)c1ccc([N+](=O)[O-])cc1`, the “activity change, negative = inhibition” value was 14.3%.

Take `CC(C)CC(=O)NC(=S)Nc1ccc(S(=O)(=O)Nc2nccs2)cc1`: the “activity change, negative = inhibition” value is 22.6%.

On to `O=C(Nc1cc(S(=O)(=O)N2CCOCC2)ccc1N1CCCC1)c1cnccn1`, for which the “activity change, negative = inhibition” value was 9.97%.

`Cc1cc(C(=O)N/N=C/c2c3ccccc3cc3ccccc23)n[nH]1`: the “activity change, negative = inhibition” value was 0.0888%.

With `O=C1C(Cc2c[nH]c3ccccc23)NC(=S)N1Cc1ccccc1` (configuration not stated), the “activity change, negative = inhibition” value was 9.65%.

Regarding `CC(/C=N\NC(=O)CN1CCN(S(=O)(=O)c2ccc(C)cc2)CC1)=C\c1ccccc1`, the “activity change, negative = inhibition” value was 12.6%.

With `COc1ccc(C)cc1NC(=O)CN1C(=O)COc2ccc(S(=O)(=O)N3CCOCC3)cc21`, the “activity change, negative = inhibition” value was 29.9%.

Take `COc1ccc(S(=O)(=O)N(CC(=O)N2CCCC2)Cc2ccccc2)cc1`: the “activity change, negative = inhibition” value was 18.6%.

In the case of `O=C(C(Cc1ccccc1)N1C(=O)c2ccccc2C1=O)N1c2ccccc2CCc2ccccc21` (configuration not stated), the “activity change, negative = inhibition” value is 10.4%.

Regarding `C#CCNC(=O)C1=C[C@@H](C2CCCCC2)C[C@@H](OCc2ccc(CO)cc2)O1`, the “activity change, negative = inhibition” value was 6.13%.
